Sampled rows, rich in hits. Any-hit rate of the full collection: about 1.5%.
rTrxR1 inhibitor – inhibitors of rat thioredoxin reductase 1. O89049. recombinant rTrxR1, NADPH fluorescence consumption, selenite substrate. Potency, µM (highest dose often 114 µM), for inactives: at the highest dose activity change, negative = inhibition, most hits filed as inhibitors. 390,000 compounds, 1% hits. AID 588453; note: potency is the fitted concentration of half-maximal effect; nearly all actives have a fitted effect of over 65% in size
Target sequence (O89049 whole entry, looked up): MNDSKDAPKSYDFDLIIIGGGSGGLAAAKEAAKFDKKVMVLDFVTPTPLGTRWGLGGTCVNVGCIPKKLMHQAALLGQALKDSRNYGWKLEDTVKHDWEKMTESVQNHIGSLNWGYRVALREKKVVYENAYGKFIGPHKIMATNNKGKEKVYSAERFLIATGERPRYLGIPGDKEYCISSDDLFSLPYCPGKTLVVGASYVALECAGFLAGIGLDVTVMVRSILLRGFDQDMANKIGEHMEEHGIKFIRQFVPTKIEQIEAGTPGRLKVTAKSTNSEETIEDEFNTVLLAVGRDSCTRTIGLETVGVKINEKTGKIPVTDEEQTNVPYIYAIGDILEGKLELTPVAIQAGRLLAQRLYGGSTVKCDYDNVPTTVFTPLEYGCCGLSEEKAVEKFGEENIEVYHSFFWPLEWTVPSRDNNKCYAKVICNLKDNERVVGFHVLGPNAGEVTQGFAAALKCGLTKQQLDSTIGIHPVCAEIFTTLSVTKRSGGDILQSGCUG
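Rat TrxR1 (90 nM in the dispensed reagent) was pre-reduced with 400 uM NADPH for 5 min at room temperature, then incubated with compound for 15 min. After 400 uM selenite was added, NADPH fluorescence (Ex 340/Em 450 nm) was followed for 8 min.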
USP1 inh – inhibitors of human USP1/UAF1 deubiquitinase; recombinant USP1/UAF1, Ub-Rhodamine cleavage fluorescence; 390,000 compounds, 0.23% hits; Potency, µM (series often up to 57.1 µM), for the others: at the top dose activity change, negative = inhibition, usual class: inhibitors; O94782; note: potency is the fitted concentration of half-maximal effect; nearly all actives have a fitted effect of over 60% in size
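In this screen, compounds sit with the deubiquitinase complex (1nM) for 15 min at room temperature before Ub-Rho is added at 150nM final. Fluorescence rise is then followed for 6 reads every 60 seconds.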
TrxR1 substrate – substrates of rat thioredoxin reductase 1; purified TrxR1 substrate turnover, NADPH consumption readout; O89049; AID 588456; Potency, µM (titrated, usually from 114 µM), without a hit: at the highest dose activity change, negative = substrate turnover; 390,000 compounds, 0.01% hits; note: potency is the fitted concentration of half-maximal effect; nearly all actives have a fitted effect of over 50% in size
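Rat TrxR1, dispensed at 90 nM, was prereduced with 400 uM NADPH (final) for 5 min at ~22 deg C, then incubated with compound 15 min before 400 uM selenite. A first-read NADPH fluorescence drop versus no-compound background flagged substrates.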
GALK inhibitor – galactokinase (human) inhibition | P51570 | Purified GALK, Kinase-Glo residual ATP luminescence | Potency, µM (highest dose often 57.5 µM), for the others: at the highest dose activity change, negative = inhibition, actives largely listed as inhibitors | 270,000 compounds, 0.007% hits | AID 1868; note: potency is the fitted concentration of half-maximal effect
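The enzyme phosphorylates galactose (100 uM) using ATP (35 uM); inhibition is detected as higher residual ATP, quantified by bioluminescence after 1 h reaction at room temperature, pH 8.0.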
FBPA coupling cs – coupling enzyme interference in Giardia aldolase counter-screen; coupling enzyme system counterscreen, AmpLite Red fluorescence; activity change, negative = inhibition, % at 58.2 µM, hits read low; 290,000 compounds, 0.67% hits; in the data active = activity change below about -30%
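Activity here indicates interference with the coupling reaction, not aldolase inhibition. Compounds at 57.5 uM final met coupling enzymes for 10 min at RT; substrate and AmpLite Red detection followed, with a 525/598 nm fluorescence read after 20 min.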
An asterisk follows results filed as active; i = inactive; ? = inconclusive; nt = no result given; [ ] = dose if it differs, or a comment. Unless noted, calls come from the whole dose curve; as a rule, active = well fitted curve in the direction sought with a large enough effect; inconclusive = small, poorly fitted or top-dose-only effect, or another doubt; inactive = no such curve, though single readings can be large; an effect the other way counts as inactive or inconclusive. % is set by controls: 0 for no effect and ±100 for the full control effect.

SMILES	rTrxR1 inhibitor	USP1 inh	TrxR1 substrate	GALK inhibitor	FBPA coupling cs
O=C(O)C1CC(CCCP(=O)(O)O)CCN1 (stereo not given)	nt	nt	nt	nt	1.5
COc1cccc(CCc2ccccc2OCC(CN(C)C)OC(=O)CCC(=O)O)c1 (stereo not given)	5.9%	nt	3.7%	nt	nt
C=CCN1C=C2C(=O)C(C)(OC(=O)C3CCCC3)C(=O)C(c3ccccc3)=C2C=C1CCCC(=O)OC (stereo not given)	79.4µM*	?	2.7%	1.3%	-1.8
Cc1ccc(-c2csc(NC(=O)c3cccc(N4C(=O)CCC4=O)c3)n2)o1	20µM*	-18.3%	1.6%	-4.3%	-0.4
CC(=O)C1=C(C)OC(N)=C(C#N)C1c1cccnc1 (stereo not given)	-6.1%	-20.2%	3.6%	13.1%	-33.4*
Cc1ccc(NS(=O)(=O)c2cccc3nsnc23)cc1	5.3%	-17.9%	4.4%	-1.1%	-37.8*
N#CC(C#N)=Cc1cn(-c2ncc(C(F)(F)F)cc2Cl)c2ccccc12	15.8µM*	-18.5%	-15.0%[57.1 µM]	0.0%	-0.7
COc1ccc(-c2csc(Nc3ccc(S(N)(=O)=O)cc3)n2)cc1OC	24.2%	-18.3%	5.9%	3.9%	-5.1
Oc1ccc(C=Nc2cccc3ccccc23)c(O)c1	-12.7%	?	79.4%	-5.1%	-34.8*
CCOc1ccccc1C1C(C#N)=C(N)SC(N)=C1C#N	-58.1%	?	-4.4%[57.1 µM]	-1.9%	-31.3*
Cc1ccc[n+](C(C(=S)NCc2ccco2)=C([O-])c2ccccc2Cl)c1	-1.0%[11.4 µM]	-19.2%	-10.8%[57.1 µM]	nt	nt
CN(C)S(=O)(=O)c1cccc(NC(=O)COC(=O)/C=C/c2ccc(Br)o2)c1	?	-17.2%	3.4%	-0.8%	1.3
COC(=O)c1cc2c([nH]c1=O)CC(c1ccccc1)CC2=O (stereo not given)	0.6%	nt	7.9%[0.0914 µM]	nt	nt
NC(=S)NNc1cccc2cccnc12	7.7%[57.1 µM]	-16.9%	7.6%[57.1 µM]	2.0%	-36.4*
NS(=O)(=O)c1ccc(-c2ccc(/C=C3\NC(=S)NC3=O)o2)cc1	12.6µM*	?	2.7%[57.1 µM]	nt	-18.3
COc1cc2c3nnc(-c4ccc(F)cc4)c-3cn(Cc3ccc(F)cc3)c2cc1OC	18.3%[57.1 µM]	-3.3%	19.8%[57.1 µM]	1.7%	3.2
COc1ccc(Cn2c(O)c(/C=N/NC(=O)c3cccnc3)c3ccccc3c2=O)cc1	12.9%[57.1 µM]	31.6µM*	-13.5%	5.0%	-6.7
CCOC(=O)CSc1cc(C)c(C#N)c2nc3ccccc3n12	1.12µM*	-2.5%	9.1%[57.1 µM]	1.3%	-6.2
CCOC(=O)CSC(=S)NC(=O)c1ccc(OC)cc1	22.4µM*	-10.5%	-1.7%	0.1%	3.2
COc1cccc(N(C(=O)CCl)C(C(=O)NCCc2ccccc2)c2cccs2)c1 (stereo not given)	14.1µM*	-23.0%	1.0%	0.2%	4.0
O=C(Nc1sc2c(c1C(=O)Nc1ccccc1)CCC2)c1ccc(Br)cc1	56.2µM*	-3.7%	2.7%	nt	nt
CCOC(=O)C1=CN(C(=O)OC(C)(C)C)C(CN2C(=O)COCC2=O)C1 (stereo not given)	6.9%	nt	1.7%	nt	2.9
O=C(NCc1ccco1)/C(=C/c1ccc(C(F)(F)F)cc1)c1nc2ccccc2[nH]1	?	-8.3%	3.4%	0.0%	-3.6
CCCCCCCCCCCCCCCCCCN(CCCCCCCCCCCCCCCCCC)c1ccc(C=O)cc1	1.0%	nt	2.1%	nt	nt
O=C(CCS(=O)(=O)c1ccccc1)N1CCN(c2cccc(C(F)(F)F)c2)CC1	79.4µM*	-20.3%	-2.2%	-7.1%	nt
SMILES	rTrxR1 inhibitor	USP1 inh	TrxR1 substrate	GALK inhibitor	FBPA coupling cs
Cc1cc(S(=O)(=O)NCc2ccco2)c(C)cc1Cl	70.8µM*	-23.2%	-2.3%	-3.0%	nt
O=C(CN1CCSc2ccccc21)N1CCCCC1	20.2%[57.1 µM]	-31.7%	4.8%[57.1 µM]	nt	nt
CCCCc1cc(=O)oc2c(CN3CCN(C)CC3)c(O)ccc12	?	-16.8%	i	nt	0.3
COc1ccccc1C(=O)NC(=S)N1CCc2ccccc21	5.3%[57.1 µM]	-14.5%	0.5%[57.1 µM]	-0.1%	-2.6
O=C(O)c1ccc(-c2ccc3cc(C45CC6CC(CC(C6)C4)C5)c(O)cc3c2)cc1	nt	nt	nt	nt	-9.7
C1=Cc2ccccc2/C1=C/c1ccc2c(c1)OCO2	4.1%	nt	-0.3%	nt	nt
Cc1ccc(N2C(=O)c3cccc4c(C(=O)O)ccc(c34)C2=O)cc1	nt	nt	nt	-0.3%	3.7
O=C(/C=C/c1ccco1)NCC1CCCO1 (stereo not given)	28.2µM*	-15.8%	-2.1%	0.0%	-1.2
